In PubChem BioAssay (NCI):
Compounds without any hit were thinned out: in the full panel of roughly 79,000, 15% have a hit. The source made the active and inactive calls. No stated cut-off is given here; in the data, active means growth inhibition above about 70%; inactive means the rest.

Experiments:
[1] = NCI Yeast Anticancer Drug Screen. Data for the mlh1 rad18 strain (AID 175); settings: S. cerevisiae mlh1 rad18 strain growth inhibition, hits give high values
How it was run: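 Genetically defined yeast (DNA repair-deficient) exposed to compounds; growth inhibition determined relative to vehicle.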

[2] = NCI Yeast Anticancer Drug Screen. Data for the rad18 strain (AID 177); settings: S. cerevisiae rad18 mutant growth inhibition, hits give high values
How it was run: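 Vehicle-treated cultures served as the baseline for scoring compound-induced growth inhibition in DNA-repair-mutant yeast.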

[3] = NCI Yeast Anticancer Drug Screen. Data for the wt1 strain (AID 149);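 further: 0% = growth of vehicle-treated wt1 cultures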; settings: S. cerevisiae wt1 strain (SPY 50644) growth inhibition, hits give high values
How it was run: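 Vehicle-normalised growth inhibition; strain wt1; compound exposure.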

[4] = NCI Yeast Anticancer Drug Screen. Data for the rad50EPP+ strain (AID 151);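 further: 0% = growth of vehicle-treated control cultures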; settings: S. cerevisiae rad50 mutant strain, hits give high values
How it was run: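 Vehicle-normalised growth inhibition; rad50EPP+ yeast strain, altered in DNA damage repair, compound-treated.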

[5] = NCI Yeast Anticancer Drug Screen. Data for the mgt1 strain (AID 153); settings: S. cerevisiae mgt1 mutant growth inhibition, hits give high values
How it was run: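 Vehicle-normalized growth inhibition is determined in mgt1 yeast, a strain selected for a defined alteration in DNA repair or cell cycle control.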

[6] = NCI Yeast Anticancer Drug Screen. Data for the rad50 strain (AID 155);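 further: 0% = growth of vehicle-only cultures of the same strain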; settings: S. cerevisiae rad50 strain growth inhibition, hits give high values
How it was run: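 A DNA repair-deficient yeast mutant serves as the test organism; compound-induced growth inhibition is calculated against vehicle-treated cells.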

[7] = NCI Yeast Anticancer Drug Screen. Data for the mec2-1 strain (AID 157); settings: S. cerevisiae mec2-1 strain, hits give high values
How it was run: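 Mutant yeast (mec2-1) grown with compound; growth inhibition relative to vehicle control reported.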

[8] = NCI Yeast Anticancer Drug Screen. Data for the rad14 strain (AID 159);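 further: 0% = growth of vehicle-treated control cultures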; settings: S. cerevisiae rad14 strain growth inhibition, hits give high values
How it was run: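 Vehicle-treated cultures served as the baseline for growth inhibition of a DNA repair-mutant yeast strain exposed to each compound.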

[9] = NCI Yeast Anticancer Drug Screen. Data for the sgs1 mgt1 strain (AID 161);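 further: 0% = growth of cultures given vehicle only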; settings: S. cerevisiae sgs1 mgt1 strain, hits give high values
How it was run: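 This yeast growth screen uses a strain with defined DNA-repair lesions; compound-treated growth is compared with vehicle-treated growth.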

[10] = NCI Yeast Anticancer Drug Screen. Data for the CLN2oe strain (AID 163);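 further: 0% = growth of vehicle-only control cultures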; settings: S. cerevisiae CLN2oe strain, hits give high values
How it was run: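 Compounds are applied to yeast harbouring a defined cell-cycle control change; reduced growth compared with vehicle-treated controls gives the value.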

[11] = NCI Yeast Anticancer Drug Screen. Data for the cln2 rad14 strain (AID 165);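 further: 0% = growth equal to vehicle treated cultures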; settings: S. cerevisiae cln2 rad14 strain, hits give high values
How it was run: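 Readout is yeast growth inhibition versus vehicle-treated controls, using a strain with cln2 and rad14 alterations exposed to compound.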

[12] = NCI Yeast Anticancer Drug Screen. Data for the bub3 strain (AID 167); settings: S. cerevisiae bub3 mutant strain, hits give high values
How it was run: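 Inhibition values come from growth of compound-treated mutant yeast normalised to vehicle-treated controls.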

[13] = NCI Yeast Anticancer Drug Screen. Data for the wt2 strain (AID 169);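 further: 0% = growth of vehicle-treated yeast cultures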; settings: S. cerevisiae wt2 strain growth inhibition, hits give high values
How it was run: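 Against vehicle-treated controls, the growth of yeast exposed to each compound was compared, and the inhibition was recorded.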

[14] = NCI Yeast Anticancer Drug Screen. Data for the mlh1 strain (AID 171);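 further: 0% = growth of vehicle-treated control cultures of the same strain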; settings: S. cerevisiae mlh1 strain growth inhibition, hits give high values
How it was run: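 Measured: yeast growth. Reference: vehicle-treated controls. Organism: strain with a defined alteration affecting DNA damage repair or cell cycle control, treated with compound.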

[15] = NCI Yeast Anticancer Drug Screen. Data for the sgs1 strain (AID 173);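 further: 0% = growth of vehicle-only control cultures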; settings: S. cerevisiae sgs1 mutant, hits give high values
How it was run: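 Each compound was added to cultures of the altered yeast strain. Growth was recorded, and inhibition was derived by comparison with vehicle controls.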

[16] = at 5.0 µM (retest, dose inferred, filed as 0.5)
[17] = at 50.0 µM (retest, dose inferred, filed as 5.0)

Measured: growth inhibition

Cc1ccnc(NS(=O)(=O)c2ccc(Nc3c4ccccc4nc4ccccc34)cc2)n1
inactive: [1]; [16] 26% | [1]; at 50.0 µM 37.7% | [2]; at 1.2 µM 16% | [2]; at 3.7 µM 19% | [2]; at 11.0 µM 36% | [2]; at 33.0 µM 65%
active: [1]; [17] 74% | [2]; at 100.0 µM 79%

CC(=O)O/N=C/c1c2ccccc2cc2ccccc12
active: [6]; [17] 90% | [8]; at 100.0 µM 78% | [9]; [17] 88% | [12]; [17] 84% | [1]; [16] 80% | [1]; [17] 92% | [2]; at 100.0 µM 83%
inactive: [3]; at 1.2 µM -1% | [3]; at 3.7 µM 2% | [3]; at 11.0 µM 0% | [3]; at 33.0 µM 3% | [3]; at 100.0 µM 10% | [4]; at 1.2 µM 14% | [4]; at 3.7 µM 24% | [4]; at 11.0 µM 44% | [4]; at 33.0 µM 64% | [4]; at 100.0 µM 66% | [5]; at 1.2 µM -4% | [5]; at 3.7 µM -3% | [5]; at 11.0 µM -1% | [5]; at 33.0 µM 9% | [5]; at 100.0 µM 20% | [6]; at 1.2 µM 0% | [6]; at 3.7 µM 1% | [6]; [16] 55% | [6]; at 11.0 µM 5% | [6]; at 33.0 µM 20% | [6]; at 50.0 µM 15.2% | [6]; at 100.0 µM 62% | [7]; at 1.2 µM -3% | [7]; at 3.7 µM 2% | [7]; [16] 4% | [7]; at 11.0 µM 7% | [7]; at 33.0 µM 20% | [7]; [17] 18% | [7]; at 50.0 µM 8.65% | [7]; at 100.0 µM 26% | [8]; at 1.2 µM -2% | [8]; at 3.7 µM 0% | [8]; at 11.0 µM 5% | [8]; at 33.0 µM 23% | [9]; [16] 30% | [9]; at 50.0 µM 63.6% | [10]; at 1.2 µM -10% | [10]; at 3.7 µM -20% | [10]; at 11.0 µM -13% | [10]; at 33.0 µM -6% | [10]; at 100.0 µM -6% | [11]; [16] 15% | [11]; [17] 40% | [11]; at 50.0 µM -47.8% | [12]; at 1.2 µM 9% | [12]; at 3.7 µM 12% | [12]; [16] 58% | [12]; at 11.0 µM 26% | [12]; at 33.0 µM 47% | [12]; at 50.0 µM 43.1% | [12]; at 100.0 µM 63% | [13]; at 1.2 µM -1% | [13]; at 3.7 µM -1% | [13]; at 11.0 µM -2% | [13]; at 33.0 µM 13% | [13]; at 100.0 µM 32% | [14]; at 1.2 µM 1% | [14]; at 3.7 µM -1% | [14]; at 11.0 µM 1% | [14]; at 33.0 µM 17% | [14]; at 100.0 µM 52% | [15]; at 1.2 µM -1% | [15]; at 3.7 µM -1% | [15]; at 11.0 µM 3% | [15]; at 33.0 µM 29% | [15]; at 100.0 µM 58% | [1]; at 50.0 µM 33% | [2]; at 1.2 µM 0% | [2]; at 3.7 µM -1% | [2]; at 11.0 µM 11% | [2]; at 33.0 µM 54%
